Pf growth 48h = P. falciparum growth inhibition at 48 hours (one generation); P. falciparum luciferase growth in erythrocytes, 48 h; Potency, µM (top dose mostly 28.7 µM), actives largely listed as inhibitors; hit rate 5.9% among 310,000; AID 504832
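Cell-based growth assay: transgenic P. falciparum expressing firefly luciferase, cultured in red cells within RPMI 1640 containing 0.5% w/v Albumax, 24 mM bicarbonate and gentamycin. A drop in luciferase activity indicates inhibition.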
Shiga toxin inh = inhibitors of Shiga toxin in Vero cells. Vero cells, Shiga toxin protein synthesis inhibition reporter. inhibition, % at 38.7 µM. hit rate 9.2% among 290,000; in the data active = inhibition mostly above about 28%, no sharp cut-off; inactive = mostly below about 43%
HCV inh = inhibitors of hepatitis C virus infection. Huh7.5.1 HCVcc-Cre infection, luciferase reporter, 44 h. Potency, µM (series often up to 41.8 µM), actives largely listed as inhibitors. hit rate 3.4% among 340,000. AID 651820
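Antiviral activity was scored by luciferase reporter output from cells infected with HCVcc-Cre (~0.5 moi) in presence of compound, 44 h infection period, cells seeded 1,000/well 4 h prior.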
AMA1 RON2 block = disrupts binding of P. falciparum AMA1 to RON2. AlphaScreen AMA1-biotinylated RON2 peptide binding. Potency, µM (series often up to 58.2 µM), hits mostly inhibitors. hit rate 0.2% among 360,000; note: nearly all actives have a fitted effect of over 45% in size
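AMA1 (3D7) with his tag at 25 nM final met compounds first, then biotinylated RON2 peptide at 25 nM; detection used donor plus acceptor beads, 10 µg/mL apiece, read by AlphaScreen after 30 min at room temperature.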
Pf growth 96h = P. falciparum growth inhibition at 96 hours. Potency, µM (titrated, usually from 28.7 µM), usual class: inhibitors. P. falciparum luciferase reporter growth, 96 h. hit rate 6.9% among 320,000. AID 504834
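Erythrocytes infected with luciferase-expressing P. falciparum were dispensed at 2% hematocrit and 0.05% parasitemia (final), then incubated with compounds 96 hours at 37 C in 5% CO2. Luminescence after detection reagent addition reported growth.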
Cycloheximide cs = counter-screen hit for Shiga toxin inhibitors, cycloheximide. cell reporter, cycloheximide protein synthesis inhibition counterscreen. hit rate 12% among 300,000. max response, %; in the data active = max response mostly above about 13%, no sharp cut-off; inactive = mostly below about 14%; note: read at 38.3 µM for the half of the compounds with a filed dose
Of the large screens only hits and unclear results are named; the others gave an inactive call; ! = not active in a repeat. An excerpt weighted towards active compounds, which were near 21% of everything screened. Unless noted, calls come from the whole dose curve; as a rule, active = well fitted curve in the direction sought with a large enough effect; inconclusive = small, poorly fitted or top-dose-only effect, or another doubt; inactive = no such curve, though single readings can be large; an effect the other way counts as inactive or inconclusive.

NS(=O)(=O)c1cc2c(cc1Cl)N[C@H](Cc1ccccc1)NS2(=O)=O	none (no result: Shiga toxin inh, HCV inh, AMA1 RON2 block, Cycloheximide cs)
Oc1ccc(N2CCN(C(=S)NCCc3ccccc3)CC2)cc1	Pf growth 48h inconclusive, HCV inh inconclusive, Cycloheximide cs 24
COc1ccc(NC(=O)CSc2nnc(-c3ccco3)n2C)cc1	Pf growth 96h 6.6µM
O=C(Nc1ccc(C(F)(F)F)cn1)Nc1cccs1	Shiga toxin inh 35.0, Cycloheximide cs 26.2
COc1ccc(NS(=O)(=O)c2cccs2)cc1S(=O)(=O)N1CCCCC1	Pf growth 48h inconclusive (no result: Shiga toxin inh, Cycloheximide cs)
O=C(NC(C(=O)N/N=C/c1cccc2ccccc12)c1n[nH]c(=O)c2ccccc12)c1ccccc1 (centres undefined)	Pf growth 48h inconclusive, HCV inh 22.4µM
CC(Oc1ccc2c(-c3ccccc3)cc(=O)oc2c1)C(=O)N1CCC[C@@H]1C(N)=O (some centres undefined)	none
Cc1ccc(-c2nc(-c3nccc4ccccc34)oc2-c2ccccc2)cc1	Shiga toxin inh 98, Pf growth 96h inconclusive, Cycloheximide cs 22
CCc1ccc(NC(=O)CCS(=O)(=O)c2ccc(Cl)cc2)cc1	none
CCN(c1ccccc1)S(=O)(=O)c1ccc(NCC2COc3ccccc3O2)nc1 (centres undefined)	HCV inh 11µM, Pf growth 96h inconclusive
C[C@@H]1CN([C@H](C)CO)C(=O)c2cc(Br)cnc2O[C@H]1CN(C)C(=O)Cc1ccccc1	none (no result: Pf growth 48h, Shiga toxin inh, HCV inh, Pf growth 96h, Cycloheximide cs)
Cc1ccc(S(=O)(=O)NC(=NC2CCCCC2)c2ccc(Cl)cc2)cc1	none
CC(C)C(=O)NC(c1cccc([N+](=O)[O-])c1)c1ccc2cccnc2c1O (centres undefined)	Pf growth 48h 3.7µM, HCV inh 4µM
O=C(COC(=O)c1cc2ccccc2oc1=O)Nc1cccc(Br)c1	none (no result: Shiga toxin inh, Cycloheximide cs)
COc1ccc(CCNCCC(c2ccccc2)c2ccccc2)cc1OC	none (no result: Pf growth 48h, Shiga toxin inh, HCV inh, Pf growth 96h, Cycloheximide cs)
O=C(Cn1cnc2ccccc2c1=O)c1ccc(Cl)cc1	Shiga toxin inh 120, Cycloheximide cs 44
O=C(CCS(=O)(=O)c1ccc(F)cc1)N1CCOCC1	Shiga toxin inh 46.0, Cycloheximide cs 14.5
CC(C)Oc1ccc(C(CCNCc2ccc(O)cc2)c2ccccc2)cc1 (centres undefined)	Pf growth 48h 1.17µM, HCV inh inconclusive, Pf growth 96h 1.17µM
CCn1c(NCc2ccccc2NS(=O)(=O)c2ccc(C)cc2)nc2ccccc21	HCV inh 14µM
Cc1ccc(Nc2ccc([N+](=O)[O-])cn2)cc1Cl	Pf growth 48h inconclusive, Shiga toxin inh 45.7, HCV inh inconclusive, Cycloheximide cs 26.8
O=C(O)c1nccnc1C(=O)Nc1ccc(Cl)cn1	none
O=c1c2ccccc2nc2ccc(NCc3ccco3)nn12	Shiga toxin inh 56.3, Cycloheximide cs 50.7 (no result: Pf growth 96h)
CCn1c(=O)c(C(=O)CN(C)CC(=O)Nc2cccc(F)c2)c(N)n(Cc2ccccc2)c1=O	HCV inh inconclusive (no result: Pf growth 48h, Shiga toxin inh, Pf growth 96h, Cycloheximide cs)
CCNC(=S)N1CCCCC1CO (centres undefined)	none
COc1ccc(Oc2coc3cc(OC(=O)/C=C/c4ccc(F)cc4)ccc3c2=O)cc1	Pf growth 48h inconclusive, Pf growth 96h 4.15µM
Cc1ccc(OCCn2nc3ccccc3n2)c(C)c1	Shiga toxin inh 38, HCV inh inconclusive, Cycloheximide cs 32 (no result: Pf growth 96h)
Cc1ccc(CN2CCNC(=O)C2CC(=O)N(C)CCc2ccccc2)cc1 (centres undefined)	Pf growth 48h inconclusive, Pf growth 96h 7.4µM
CC1CCCCN1S(=O)(=O)c1ccc(C(=O)Nc2nnc(-c3ccco3)o2)cc1 (centres undefined)	Pf growth 48h inconclusive, HCV inh inconclusive, Pf growth 96h 4.7µM
COc1ccc(O)c(/C=N/NC(=O)CCC(=O)Nc2ccc(F)cc2)c1	none
Cc1[nH]n(C(N)=S)c(=O)c1N=Nc1ccc(S(=O)(=O)N2CCCC2)cc1	Cycloheximide cs 19
O=C(/C=C/c1ccccc1Br)c1ccc2c(c1)OCO2	Shiga toxin inh 112.4, Cycloheximide cs 36.2
CCN1CCN(C(=O)CN(c2ccc(F)cc2)S(=O)(=O)c2ccc(OC)c(OC)c2)CC1	Pf growth 96h 6.6µM
O=[N+]([O-])c1cccnc1Oc1ccc(OCc2ccccc2)cc1	Shiga toxin inh 61, Cycloheximide cs 63 (no result: Pf growth 48h)
COCCN1C(=O)CCC1(C)C(=O)Nc1ccc2c(c1)OCCO2 (centres undefined)	none (no result: Pf growth 48h, Shiga toxin inh, HCV inh, Pf growth 96h, Cycloheximide cs)
CC(C)c1ccc(/C=N/NC(=O)CC(=O)NC2CCCCC2)cc1	none
COc1cc(C(=O)NCc2nnc(SCC(=O)Nc3nc4ccccc4s3)o2)cc(OC)c1OC	Shiga toxin inh 46, Pf growth 96h inconclusive, Cycloheximide cs 14
O=S(=O)(c1ccc(S(=O)(=O)N2CCCC2)cc1)N1CCCCCC1	none
COc1ccc(N2CCN(C(CNC(=O)C(=O)NC3CC3)c3ccco3)CC2)cc1 (centres undefined)	none (no result: Shiga toxin inh, Cycloheximide cs)
CN(CC(=O)Nc1ccccc1Cl)C(=O)Cn1cc(C(F)(F)F)ccc1=O	none (no result: Shiga toxin inh, Cycloheximide cs)
CCOc1ccc(N2CC(C(=O)Nc3nnc(Cc4ccccc4)s3)CC2=O)cc1 (centres undefined)	none
COCCNC(=O)C1(C)CCN(Cc2ccc3ccccc3c2Br)C1 (centres undefined)	none (no result: Pf growth 48h, Shiga toxin inh, HCV inh, Pf growth 96h, Cycloheximide cs)
Cc1ccc([C@H]2N[C@]3(CCCN(Cc4ccccc4)C3=O)[C@H]3C(=O)N(C)C(=O)[C@@H]23)cc1	none (no result: Pf growth 48h, Shiga toxin inh, HCV inh, Pf growth 96h, Cycloheximide cs)
CC(CCc1ccccc1)NC(=O)C1CCN(S(=O)(=O)N2CCCCC2)CC1 (centres undefined)	Pf growth 48h inconclusive, HCV inh inconclusive, Pf growth 96h 1.04µM
COc1ccc(C)cc1NCc1cc(=O)oc2cc(-c3ccccc3)c(O)cc12	Pf growth 48h 1.5µM, HCV inh inconclusive, Pf growth 96h 1µM
Cc1cc2c3c(c1)C1(SCC(=O)N1c1ccc(F)cc1)C(=O)N3C(C)(C)CC2C (centres undefined)	HCV inh inconclusive, Pf growth 96h inconclusive (no result: Pf growth 48h)
CC(C)(C)Nc1c([N+](=O)[O-])c(=O)sc2ccccc12	none
CN1CCN(C(=O)c2ccc(Cl)cc2)CC1	Pf growth 96h 2.6µM (no result: Shiga toxin inh)
CCNC(=O)c1cc2c(=O)n3cccc(C)c3nc2n(CCc2ccccc2)c1=N	Pf growth 48h 1.7µM, HCV inh inconclusive (no result: Pf growth 96h)
COc1ccc(CNC(=O)CN(Cc2ccco2)C(=O)CCC(=O)Nc2ccccn2)cc1	none
CN(C)c1ccc(C(CNC(=O)c2ccccc2Br)c2c[nH]c3ccccc23)cc1 (centres undefined)	Pf growth 48h inconclusive, Pf growth 96h inconclusive
CCOc1ccccc1Nc1nc(-c2cccnc2)cs1	Pf growth 48h 13µM, HCV inh 10µM
CCn1c(CNC(C)=O)nnc1SCC(=O)c1ccc(Br)cc1	none
Cc1cccc(/C(N)=N/OC(=O)c2ccc3c(c2)OCO3)c1	Shiga toxin inh 43, Pf growth 96h inconclusive, Cycloheximide cs 42
c1csc(-c2nn3cnnc3c3ccccc23)c1	none
CC(=O)[C@H]1CC[C@H]2[C@@H]3C=CC4=CC(=O)CC[C@@]4(C)[C@H]3CC[C@]12C	none (no result: Shiga toxin inh, HCV inh, AMA1 RON2 block, Cycloheximide cs)
CCOc1ccc(N(C)S(=O)(=O)c2ccc(C)c(C(=O)NCCc3ccc(OC)cc3)c2)cc1	Pf growth 48h inconclusive, HCV inh inconclusive, Pf growth 96h inconclusive (no result: Shiga toxin inh, Cycloheximide cs)
